The assay deals with 5-HT1A receptor (human, UniProt P08908). Put plainly: primary screen, binary call; higher = more effect of the substance. More on the design: hit call from the mean of at least two separate experiments. The conditions noted are these: 10 µM. As for the experimental part:
GPCR radioligand binding assays were performed in HEK293 cells with stable expression of human 5-HT1A, 5-HT6, and 5-HT7b receptors (prepared with the use of Lipofectamine 2000). Non-specific binding was defined with 10 µM of 5-HT in 5-HT1AR and 5-HT7R binding experiments, whereas 10 µM of mianserin was used in 5-HT6R assays, respectively. Each compound was tested at 10 µM concentration. Results were expressed as means of at least two separate experiments.
5-HT1A receptor, sequence (P08908 whole entry, looked up): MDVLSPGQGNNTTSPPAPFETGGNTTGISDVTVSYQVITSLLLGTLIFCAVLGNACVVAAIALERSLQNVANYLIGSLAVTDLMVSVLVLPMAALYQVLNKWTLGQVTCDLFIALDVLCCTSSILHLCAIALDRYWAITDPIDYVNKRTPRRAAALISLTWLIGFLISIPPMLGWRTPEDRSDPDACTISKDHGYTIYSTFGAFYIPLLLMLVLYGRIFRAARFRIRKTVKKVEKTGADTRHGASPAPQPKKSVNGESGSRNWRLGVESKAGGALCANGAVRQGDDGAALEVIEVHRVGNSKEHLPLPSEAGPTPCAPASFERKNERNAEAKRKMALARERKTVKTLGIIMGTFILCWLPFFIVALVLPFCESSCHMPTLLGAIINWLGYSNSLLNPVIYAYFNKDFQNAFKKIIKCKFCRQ
`O=C1NC2(CCCC2)Nc2ccccc21`: the 5-HT1 was 0 (inactive).
As to `O=C(O)C1CCN(c2ncccn2)CC1`, the 5-HT1 was 0 (inactive).
As to `NC1CCc2ccccc21` (stereo not shown), the 5-HT1 is 0 (inactive).
The result for `CN1CC(=O)NC1=O` reads 0 (inactive).
The result for `O=C1CCN(c2ccccn2)CC1` reads 0 (inactive); that for `CC1C(=O)NC(=O)N1c1ccc(Cl)cc1` (stereo not shown), 0 (inactive); that for `O=c1[nH]ncc2c1oc1ccccc12`, 0 (inactive).
The result for `NC(=O)N1CCC(C(=O)O)CC1` reads 0 (inactive); that for `CCc1nccn1CC(=O)O`, 0 (inactive).
Consider `Cc1nccn1Cc1cccc(C#N)c1`, for which the 5-HT1 is 0 (inactive).
The result for `c1ccc2sc(N3CCNCC3)nc2c1` reads 1 (active).
The result for `O=c1ccc2c([nH]1)CCCC2` reads 0 (inactive).
The result for `CC(CN)N1CCc2sccc2C1` (stereo not shown) reads 0 (inactive); that for `CS(=O)(=O)Nc1ccc(C(=O)O)cc1`, 0 (inactive).
As to `O=C1CCCc2occc21`, the 5-HT1 is 0 (inactive).
With `c1cnc2c(c1)NCCC2`, the 5-HT1 was 0 (inactive).
Regarding `c1ccc(Nc2nncs2)cc1`, the 5-HT1 is 0 (inactive).
As to `N#CC1CCS(=O)(=O)C1` (stereo not shown), the 5-HT1 is 0 (inactive).
For `Cc1cnc(C(F)(F)F)cn1`, the 5-HT1 is 0 (inactive).
Regarding `COc1cccc(NC2=NCCCCC2)c1`, the 5-HT1 is 0 (inactive).
The result for `O=C(O)c1cnc(-c2ccccc2)s1` reads 0 (inactive); that for `O=C(c1ccccc1)N1CCC(CO)CC1`, 0 (inactive).
The result for `COc1ccc(C2=CCNCC2)cc1` reads 0 (inactive); that for `O=C(CN1CCCC1)c1ccccc1Cl`, 1 (active); that for `CC1CCc2sc(C(=O)O)cc2C1` (stereo not shown), 0 (inactive).
For `Fc1ccc(CC2CCCNC2)cc1` (stereo not shown), the 5-HT1 was 0 (inactive).
The result for `N#Cc1ccc2ncsc2c1` reads 0 (inactive); that for `Oc1ccccc1N1CCCCC1`, 0 (inactive); that for `Cn1nc(C(F)(F)F)cc1O`, 0 (inactive).
The result for `Nc1ccc(-c2ccccc2)cc1C(=O)O` reads 0 (inactive); that for `O=C(O)c1cccc(Nc2ncccn2)c1`, 0 (inactive); that for `c1ccc2c(N3CCNCC3)ccnc2c1`, 1 (active).
The result for `N#Cc1ccc(C(=O)N2CCOCC2)cc1` reads 0 (inactive); that for `Cc1cc(C)c2c(=O)[nH]n(C)c2n1`, 0 (inactive).
With `O=C1NC(=O)/C(=C\c2cccs2)N1`, the 5-HT1 was 0 (inactive).
As for `Nc1ccc(SC(F)F)cc1`, the 5-HT1 is 0 (inactive).
With `Cc1nc(-c2ccccc2)cs1`, the 5-HT1 was 0 (inactive).
The result for `CCn1cnc2ccccc21` reads 0 (inactive); that for `Cc1cc(-c2ccccc2)n[nH]1`, 0 (inactive).
As to `CC1(C)OC(=O)c2cc(Br)c(O)cc2O1`, the 5-HT1 is 0 (inactive).
